Hits are enriched below; roughly 9.4% of the tested compounds scored in any of these assays.
SMN2 splice enh: qHTS Assay for Enhancers of SMN2 Splice Variant Expression; HEK293 SMN2-luciferase splicing reporter, luminescence, 30-36 h; Potency, µM (series often up to 46.1 µM), most hits filed as activators; 2.8% of 210,000 active; note: nearly all actives have a fitted effect of over 55% in size
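HEK293 cells carry an SMN2 minigene-luciferase reporter in which exon 7 inclusion puts luciferase in frame. Cells were seeded at 2000 cells/well, attached for 10-12 hours, then exposed to compounds for 30-36 hours at 37C before ONE-Glo luminescence.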
Rab9 prom act: qHTS Assay for Rab9 Promoter Activators; Huh7 Rab9 promoter-luciferase reporter, luminescence, 24 h; Potency, µM (top dose mostly 9.22 µM), actives largely listed as activators; 2.8% of 320,000 active; note: nearly all actives have a fitted effect of over 60% in size
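Huh7 reporter line, Rab9 promoter upstream of luciferase. Compound exposure 24 h at 37 °C in reduced-serum medium with 10% FBS. Read-out: luminescence.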
ELG1 genotox: qHTS screen for small molecules that induce genotoxicity in human embryonic kidney (HEK293T) cells expressing luciferase-tagged ELG1 | 1.3% of 330,000 active | AID 504466, 2011 | Potency, µM (top dose mostly 46 µM), actives largely listed as activators | HEK293T ELG1-luciferase reporter, luminescence, 16 h; note: nearly all actives have a fitted effect of over 60% in size
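Reporter readout depends on ELG1 protein level, which increases with genetic stress. After 16 hr compound exposure at 37 °C, luciferase activity was quantified using ONE-Glo.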
NPC1 prom act: qHTS Assay for NPC1 Promoter Activators | Huh7 NPC1 promoter luciferase reporter, 24 h | Potency, µM (titrated, usually from 9.22 µM), actives largely listed as activators | 2.4% of 320,000 active; note: nearly all actives have a fitted effect of over 60% in size
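Readout is luciferase luminescence, reflecting NPC1 promoter activation in stably transfected Huh7 cells after 24 h compound exposure at 37 °C in reduced-serum medium with 10% FBS.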
FLuc modulator: qHTS profiling assay for firefly luciferase inhibitor/activator using purifed enzyme and Km concentrations of substrates (counterscreen for miR-21 project); Luciferin 4-monooxygenase (Photinus pyralis), P08659; purified FLuc, Km substrates, luminescence inhibition; Potency, µM (titrated, usually from 57.5 µM), usual class: inhibitors; 6.9% of 360,000 active; AID 588342, 2011; note: nearly all actives have a fitted effect of over 55% in size
Target sequence (P08659 whole entry, looked up): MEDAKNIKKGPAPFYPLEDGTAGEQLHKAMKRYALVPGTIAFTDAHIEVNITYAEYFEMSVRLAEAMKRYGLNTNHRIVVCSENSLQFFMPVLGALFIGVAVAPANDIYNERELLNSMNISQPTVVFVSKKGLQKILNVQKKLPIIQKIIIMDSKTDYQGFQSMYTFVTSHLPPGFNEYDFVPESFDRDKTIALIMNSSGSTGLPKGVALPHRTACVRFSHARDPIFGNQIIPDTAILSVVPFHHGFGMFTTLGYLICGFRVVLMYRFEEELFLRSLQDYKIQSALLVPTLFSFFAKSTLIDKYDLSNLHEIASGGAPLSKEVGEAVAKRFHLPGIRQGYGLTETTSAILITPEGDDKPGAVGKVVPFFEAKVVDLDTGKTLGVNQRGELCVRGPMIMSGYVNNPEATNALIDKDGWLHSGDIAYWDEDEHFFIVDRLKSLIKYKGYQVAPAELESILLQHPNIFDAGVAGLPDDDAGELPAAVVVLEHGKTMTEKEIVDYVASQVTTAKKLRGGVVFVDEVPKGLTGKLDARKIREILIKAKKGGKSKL
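Purified P. pyralis luciferase, 10 nM final, with Km-level 10 uM D-luciferin and 10 uM ATP in 50 mM Tris acetate pH 7.5, 10 mM Mg acetate, 0.01% Tween-20, 0.05% BSA; 6-point qHTS titration about 60 µM downward; luminescence read.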
ELG1 repair inh: qHTS screen for small molecules that inhibit ELG1-dependent DNA repair in human embryonic kidney (HEK293T) cells expressing luciferase-tagged ELG1; Potency, µM (doses to about 46.1 µM), most hits filed as inhibitors; HEK293T ELG1-luciferase reporter, luminescence, 16 h; DNA damage induced by 5-fluorouridine; 2.3% of 330,000 active; note: nearly all actives have a fitted effect of over 55% in size
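DMSO vehicle served as the neutral condition. Each well held 2,000 cells given 5-fluorouridine plus compound; after 16 hr at 37 °C/5% CO2, ONE-Glo was added and luciferase measured 30 min later.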
Numbers stand for hits; 0 = inactive; ? = inconclusive; - = no result given; [ ] = dose if it differs, or a comment. Calls come from the whole dose curve; as a rule, active = well fitted curve in the direction sought with a large enough effect; inconclusive = small, poorly fitted or top-dose-only effect, or another doubt; inactive = no such curve, though single readings can be large; an effect the other way counts as inactive or inconclusive.

SMILES	SMN2 splice enh	Rab9 prom act	ELG1 genotox	NPC1 prom act	FLuc modulator	ELG1 repair inh
COc1ccc2nc(NC(=O)CSc3nnc4n3C(C)(C)Cc3ccccc3-4)sc2c1	0	0	?	0	6.7µM	0
c1ccc(-c2cc(N3CCOCC3)nc(-c3ccccc3)n2)cc1	0	0	0	0	0	0
CCS(=O)(=O)N1CCN(c2ccc(C(=O)NC34CC5CC(CC(C5)C3)C4)cc2[N+](=O)[O-])CC1	0	0	0	0	?	23µM
CC(CCc1ccccc1)NC(=O)C1CCCN(c2nnc(-n3cccc3)s2)C1 (stereo unspecified)	0	0	0	0	0	?
Cc1ccc(NC(=O)Nc2cccc(F)c2)nc1	-	?	?	?	6.7µM	?
O=C(CCN1C(=O)c2ccccc2Sc2ncccc21)Nc1ccc(F)cc1	-	-	-	-	0	-
COc1cc(-c2nc(Cc3ccccc3Cl)no2)cc(OC)c1OC	0	0	0	0	0	?
N#CC1=C2C=Cc3ccccc3N2CCCC1=O	0	2.82µM	?	2.24µM	10.7µM	?
COC(=O)c1c(Oc2ccc(Br)cc2)nnc(-c2ccccc2)c1-c1ccccc1	0	-	-	-	0	-
COc1ccc(-c2csc(N3CCC(C(N)=O)CC3)n2)cc1	-	?	0	0	21.3µM	0
CCOc1cccc2cc(-c3nc(-c4ccccc4C)no3)c(=O)oc12	-	-	-	-	0.536µM	-
COc1ccc(N/C=C/C(=O)c2ccc(Cl)cc2)cc1	4.5µM	0.71µM	3.7µM	0.79µM	0.6µM	?
CC(CNC(=O)CN1C(=O)COc2ccc(S(=O)(=O)N3CCCCCC3)cc21)c1ccccc1 (stereo unspecified)	-	-	-	-	0	-
CCc1ccc(C2=NN(C(C)=O)C(c3ccco3)C2)cc1 (stereo unspecified)	12.6µM	1.78µM	16.4µM	3.55µM	8.49µM	?
CCC(=O)Nc1ccc(NC(=O)c2ccccn2)cn1	14µM	0.63µM	2.5µM	1.3µM	11µM	?
N/C(=N\OC(=O)COc1ccc(Br)cc1Cl)c1ccccn1	7.1µM	2.8µM	2.6µM	2.8µM	1.5µM	?
CC(C)C(=O)Nc1nnc2n1CCS2	-	-	-	-	0	-
Cc1nn(C(=O)c2cccs2)c(N)c1-c1ccccc1	?	?	?	?	4.3µM	?
CCc1ccc2[nH]c(=O)c(CN(CCN(C)C)C(=S)NCc3ccco3)cc2c1	-	0	0	0	0	0
O=C(Cn1sc2ccccc2c1=O)NC12CC3CC(CC(C3)C1)C2	0	0	0	0	7.57µM	?
CCOC(=O)c1c(C)[nH]c(C(=O)N(C)Cc2cccc(OC)c2OC)c1C	-	0	0	0	0	16.4µM
Cc1cc(C(=O)COC(=O)c2ccc(Br)o2)c(C)n1C	0	0	?	0	8.5µM	?
Cc1ccc(OCc2cc(C(=O)N(C)CC3CCOCC3)no2)cc1C	-	3.2µM	?	2.8µM	12µM	?
O=C(Cc1cccs1)Nc1c(C(=O)Nc2ccc(F)cc2)oc2ccccc12	0	-	-	-	0	-
Cn1c(=O)c(C(=O)COC(=O)c2cc(-c3ccccc3)nc3ccccc23)c(N)n(Cc2ccccc2)c1=O	0	0	0	0	0	?
SMILES	SMN2 splice enh	Rab9 prom act	ELG1 genotox	NPC1 prom act	FLuc modulator	ELG1 repair inh
Cc1cccc(N2CCN(C(c3ccc(F)cc3)c3nnc(-c4ccccc4)o3)CC2)c1C (stereo unspecified)	0	-	-	-	0	-
CC(C)(C)SCCNC(=O)c1ccccc1	0	3.2µM	0	?	?	?
CCC1CCc2c(sc(NC(=O)c3cccnc3)c2C(N)=O)C1 (stereo unspecified)	0	?	?	0	?	?
COc1cccc(-c2cn3ncsc3n2)c1	0	-	-	-	15µM	-
CCN1C(=O)c2ccc(C(=O)NCc3ccccc3)cc2C1=O	0	0	0	0	0	0
Cc1ccc(C(=O)Nc2ncc([N+](=O)[O-])s2)cc1	-	0.0251µM	?	0.0316µM	0.12µM	?
CCCCOc1ccc(C(=O)N2CCN(CCc3ccncc3)CC2)cc1	-	-	-	-	0	-
CSCCC(=O)Nc1nc(-c2ccccn2)cs1	0	0	0	0	?	0
CC1=C(C(=O)NCc2cccc(Cl)c2)C2(CCCCCC2)OC1=O	-	-	-	-	0	-
O=[N+]([O-])c1ccc(CCO)cc1	0	-	-	-	-	-
Cc1cc(C)nc(NS(=O)(=O)c2ccc(N/C=C/C(=O)c3ccc(Cl)cc3)cc2)n1	0	0	0	0	0	?
Cc1cccc(N2CCN(C(=O)CCCOc3ccccc3)CC2)c1C	16µM	2.5µM	2.6µM	3.2µM	7.6µM	?
O=C(COC(=O)c1c2c(nc3ccccc13)CCCCC2)c1ccc(Cl)s1	0	0	0	0	13µM	?
CCCCSCCCNC(=O)CN1C(=O)COc2ccc(S(=O)(=O)N3CCCC3)cc21	0	-	-	-	0	-
Cc1ccc(NC(=O)C2=COCCO2)cc1S(=O)(=O)N1CCOCC1	-	0	0	0	0	0
O=C(COC(=O)c1cccs1)c1ccccc1	0	4µM	0	?	0.85µM	?
CC1CN(C(=O)N2CCC(C(=O)NCCCc3ccccc3)CC2)c2ccccc2O1 (stereo unspecified)	-	-	-	-	0	-
CCn1c2ccc(Cl)cc2c2nc3ccccc3nc21	0	0	0	0	?	0
N#C/C(=C(/O)c1ccc2c(c1)OCO2)c1nc2cc(C(F)(F)F)ccc2s1	-	0	0	0	17µM	0
CCCNC(=O)c1ccccc1NC(=O)c1ccccc1N(C)S(=O)(=O)c1ccc(C)cc1	0	0	0	0	0	23.1µM
Cc1ccc2nc(-c3ccc(NC(=S)NC(=O)C(C)C)cc3)sc2c1	-	1.8µM	9.2µM	0.4µM	3.8µM	?
O=C(O)c1cccc(C(=O)Nc2cccc(NC(=O)C3CCCO3)c2)c1 (stereo unspecified)	-	0	0	0	2.1µM	?
CSc1cccc(NC(=O)/C=C/c2ccco2)c1	0	?	?	0	19µM	?
Cc1nc2ccn(Cc3ccccc3)c(=O)c2cc1C(=O)N1CCN(c2ccc(F)cc2)CC1	-	0	0	0	0	6.51µM
CN(CC(=O)Nc1ccc(F)c(F)c1F)C(=O)c1ccc(=O)[nH]c1	-	1.12µM	4.61µM	0.891µM	4.26µM	?
CCCCNC(=O)O/N=C(\N)CS(=O)(=O)C(C)(C)C	-	0	0	0	0	0
COc1ccc(-c2nc(-c3ccccc3)oc2Nc2c(C)cccc2C)cc1	0	-	-	-	-	-
Cc1ccc(/C=C2/NC(=O)N(Cc3ccccc3F)C2=O)s1	-	0	0	0	0	0
Cc1cnc(NC(=O)c2ccc3c(c2)OCCO3)s1	-	0.1µM	?	?	0.11µM	?

Bioassay records from PubChem.
